Compound activity from PubChem.
The entries come from a sample that favours hits as a whole.
Peg3 imprint: qHTS Assay for Compounds that Induce Erasure of Genomic Imprints | 110,000 compounds, 0.02% hits | Potency, µM (doses to about 60.7 µM), actives largely listed as activators | mouse ES Peg3-LacZ reporter, beta-gal luminescence, 40 h
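Each well holds 300 Peg3LacZ-Neo (maternal) female ES cells incubated 40 h at 37C, 5% CO2. LacZ is measured by BetaGlo luminescence, with AC50 and maximum efficacy derived from dose-response curves.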
ERK AVP inh: qHTS Assay for Inhibitors of the ERK Signaling Pathway using a Homogeneous Screening Assay | Potency, µM (top dose mostly 57.5 µM), actives largely listed as inhibitors | 72,000 compounds, 0.99% hits | HEK293-V1b, vasopressin-stimulated pERK AlphaScreen; note: nearly all actives have a fitted effect of over 55% in size
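Overnight-seeded V1b-HEK293 cells in 1% FBS got compound, then vasopressin (25 nM final, 5 min, 37C), then lysis buffer. AlphaScreen detection of phospho-ERK; activity normalized to basal and full-stimulation controls.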
IkB signaling: IkB Signaling; ABC-DLBCL IkBa-CBG/CBR dual luciferase ratio, 4 h; response scale: scaled: untreated 0%, proteasome inhibitor 100%; Potency, µM (highest dose often 57.1 µM); 110,000 compounds, 0.04% hits; active = well fitted curve in the direction sought with a large enough effect in the signal ratio, not every such curve was filed as active; inconclusive = small, poorly fitted or top-dose-only effect, or a change in a side signal; the % refers to the signal ratio;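 note: the direction sought is a rising ratio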
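Luminescence ratio of IκBα-fused green versus native red beetle luciferase in OCI-Ly3 cells, 4 h post-doxycycline with compound; red signal alone, scaled from basal (0%) to zero light (-100%), flagged nonspecific or cytotoxic effects.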
CRE-bla Fsk: Cell signaling CRE-BLA (Fsk stim); CHO CRE-bla reporter (cAMP response element driving beta-lactamase), forskolin EC10, beta-lactamase ratio; 71,000 compounds, 2.5% hits; Potency, µM (doses to about 38.2 µM), actives largely listed as activators; active = well fitted activation curve with a large enough effect in the signal ratio, with a control signal flat, not every such curve was filed as active; inconclusive = small, poorly fitted or top-dose-only effect, or effect the other way, or a change in a side signal; the % refers to the signal ratio
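Forskolin analogue NKH 477 at EC10 stimulated CRE-driven beta-lactamase in CHO cells alongside compound dilution series. Beta-lactamase was measured with CCF4, excitation 405 nm, emission ratio 460/530 nm.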
CHO via 24h: Cell Viability - CRE-beta lactamase CHO cell - 24 hr assay | shares compounds with CRE-bla Fsk | CRE-bla CHO viability, ATP luminescence, 24 h | activity, negative = viability loss, % at 46.1 µM | 120 tested, under 10 active | AID 905, 2007
CHO via 40h: Cell Viability - CRE-beta lactamase CHO cell - 40 hr assay; 120 tested, under 10 active; shares compounds with CRE-bla Fsk; Potency, µM, most hits filed as inhibitors; CRE-bla CHO viability, ATP luminescence, 40 h; AID 906, 2007
CREB luc CRC: Confirmation Concentration-Response Assay for Cell signaling CRE-BLA (Fsk stim) - HEK293 CREB Luciferase. Potency, µM (highest dose often 38.3 µM), actives largely listed as activators. HEK293 CRE-luc2P, NKH477 EC10 potentiation, luminescence, 4 h. shares compounds with CRE-bla Fsk. 120 compounds, 80% hits
A number is an active result; n = inactive; u = inconclusive; x = not tested or not shown; [ ] = dose if it differs, or a comment. Unless noted, calls come from the whole dose curve; as a rule, active = well fitted curve in the direction sought with a large enough effect; inconclusive = small, poorly fitted or top-dose-only effect, or another doubt; inactive = no such curve, though single readings can be large; an effect the other way counts as inactive or inconclusive.

SMILES	Peg3 imprint	ERK AVP inh	IkB signaling	CRE-bla Fsk	CHO via 24h	CHO via 40h	CREB luc CRC
CN(C)S(=O)(=O)c1ccc(NC(=O)c2ccccn2)cc1	n	u	n	n	x	x	x
S=C(S)NCCCn1ccnc1	n[10.9 µM]	n[11.5 µM]	n[11.4 µM]	n[7.6 µM]	x	x	x
CCOc1ccc(C2c3c(oc4ccccc4c3=O)C(=O)N2c2ccc(C)cn2)cc1OC (stereo not drawn)	n	n	n	2µM	n	n	10µM
O=C(CSc1ncnc2c1oc1ccccc12)c1cccs1	n	n	n	u	n	n	1.26µM
CCN1C(C)=C(C(=O)OC)C(c2ccccc2)N2C(=O)[C@](O)(C(=O)OC)CC(C#N)=C12 (stereo partly drawn)	x	n[11.5 µM]	x	x	x	x	x
Cc1ccc(Cn2nnc3c(=O)[nH]c(C4CCN(C(=O)Cc5cccs5)CC4)nc32)cc1	x	n	n	u	x	x	x
C/C(CCC(=O)OC[C@@H]1O[C@H](C#Cc2ccccc2)C=C[C@@H]1Oc1ccc(C)cc1)=N/OC[C@@H](O)[C@H]1O[C@H]2OC(C)(C)O[C@H]2[C@@H]1O	x	n[11.5 µM]	x	x	x	x	x
COc1ccccc1-c1nccc(NCc2cccs2)n1	n	u	n[11.4 µM]	n	x	x	x
CCn1c2ccccc2c2nnc(SCc3cc(=O)n4ccsc4n3)nc21	n	n	n	1µM	n	u	5.01µM
Cc1nn(-c2ccccc2)c2sc(C(=O)N(CC(=O)NC(C)(C)C)Cc3ccco3)cc12	n	n	u	n	u	u	13µM
c1ccc2[nH]c(CSc3ncnc4c3oc3ccccc34)nc2c1	n	u	u	u	n	u	0.794µM
COc1ccc(OCC(=O)Nc2ccc(S(=O)(=O)N3CCCCCC3)cc2)cc1	n	n	n	n	x	x	x
CN(C)c1ccc(/C=C2/C(=O)Nc3ccccc32)cc1	n	15.8µM	u	u	x	x	x
CCOc1ccc(C2=Nn3c(nnc3-c3ccccc3)SC2)cc1Cl	n	n	n	0.079µM	n	n	1.6µM
c1cnc(N2CCN(c3nc4ccccc4n4cnnc34)CC2)nc1	n	n	n	2.5µM	n	u	7.9µM
CSc1nnc2c3ccccc3n(Cc3ccccc3)c2n1	n	n	n	u	x	x	x
COC(=O)c1ccc(CSc2ccc3nnc(-c4ccc(OC)c(OC)c4)n3n2)o1	n	n	n	1.58µM	n	n	2µM
CN1CCN(c2ncnc3ccc(-c4cccc(NS(C)(=O)=O)c4)cc23)CC1	n	3.16µM	n[11.4 µM]	u	x	x	x
C=CCNc1nc(Nc2ccc(OC)cc2OC)nc(OCC)n1	n	n	n	5.01µM	n	n	10µM
O=C1C2C3C=CC(C2C(=O)N1CN1CCOCC1)C1C2C(=O)N(CN4CCOCC4)C(=O)C2C31 (stereo not drawn)	n[10.9 µM]	n[11.5 µM]	n[11.4 µM]	n[7.6 µM]	x	x	x
CCCc1nc(SCC(=O)N2CCN(c3ccccc3)CC2)c2c(=O)n(C)c(=O)n(C)c2n1	n	x	n	n	x	x	x
CC1=C(C(=O)O)N2C(=O)C(NC(=O)C(N)c3ccccc3)C2SC1 (stereo not drawn)	n	n	x	x	x	x	x
Fc1ccc(Nc2nc(-c3ccoc3)nc3ccccc23)cc1	n	n	n[11.4 µM]	u	x	x	x
CCN(C(=O)c1cn(C)c(=O)c2cc(OC)c(OC)cc12)c1ccccc1C	n	n	n	u	n	n	5µM
C=CC(=O)CC	31.6µM	n	n	n	x	x	x
SMILES	Peg3 imprint	ERK AVP inh	IkB signaling	CRE-bla Fsk	CHO via 24h	CHO via 40h	CREB luc CRC
COc1cccc(OC)c1/C(O)=C(\C#N)c1nc2ccccc2[nH]1	n	n	n	n	x	x	x
Cc1ccccc1NC(=O)c1ccc(Cl)c(S(=O)(=O)N2CCCCCC2)c1	n[10.9 µM]	x	u	x	x	x	x
CCc1nc(SCC(=O)Nc2ccc3c(c2)OCCO3)c2oc3ccccc3c2n1	n	u	n	0.398µM	u	31.6µM	3.98µM
COC(=O)c1sccc1NC(=O)c1ccncc1	n	u	n	10µM	x	x	x
Nc1cccc(S(=O)(=O)O)c1	u	n	n	n	x	x	x
CCCCCOC(=O)c1[nH]c2c(c1C)C(=O)CC(c1ccco1)C2 (stereo not drawn)	n	n	u	0.0794µM	n	n	n
Nc1nc(CSCc2ccccc2)nc(N2CCOCC2)n1	n	n	n	n	n	n	2.82µM
CCc1nc2nc(C)cc(Nc3cccc(C(F)(F)F)c3)n2n1	n	n	n	3.98µM	n	n	12.6µM
Fc1ccc(CSc2ncnc3c2oc2ccccc23)cc1	n	n	n	1µM	n	n	7.94µM
O=C(NCc1cccnc1)c1ccc(COc2ccc3c(c2)CCC3)o1	n	25.1µM	u	n	x	x	x
Cc1cc(-c2ccc(N=Nc3ccc4c(S(=O)(=O)O)cc(S(=O)(=O)O)c(N)c4c3O)c(C)c2)ccc1N=Nc1ccc2c(S(=O)(=O)O)cc(S(=O)(=O)O)c(N)c2c1O	n	25.1µM	u	u	x	x	x
C=CCn1c(-c2cccs2)nc2nc3ccccc3nc21	n	n	n	10µM	x	x	x
CC(=O)N1c2ccccc2C(=O)OC1c1cccnc1 (stereo not drawn)	n	n	n	0.631µM	x	x	x
CCCNC(=O)c1cc(-c2ccc(O)cc2)on1	n	n	u	n	x	x	x
O=C(O)/C=C\C(=O)Nc1ccc2c(c1)-c1ccccc1C2	n[10.9 µM]	n[11.5 µM]	n[11.4 µM]	n[7.6 µM]	x	x	x
O=C(Nc1ccccc1O)c1cc(S(=O)(=O)N2CCOCC2)ccc1Cl	n	n	n	n	n	n	16µM
NC[C@@H]1O[C@@H](O[C@H]2[C@@H](O)[C@H](O[C@@H]3[C@H](O)[C@H](N)C[C@H](N)[C@H]3O[C@@H]3O[C@@H](CO)[C@H](O)[C@H](O)[C@@H]3N)O[C@H]2CO)[C@H](N)[C@H](O)[C@@H]1O	x	n	u	n	x	x	x
Cc1nc(SCC(=O)Nc2ccc3c(c2)OCCO3)c2oc3ccccc3c2n1	n	u	n	0.251µM	n	n	5.01µM
Cc1cc(Nc2ccc(F)cc2)n2c(nc3ccccc32)c1C#N	n[10.9 µM]	x	n	x	x	x	x
COc1ccc(CNC(=O)c2cc3cc4ccc(C)cc4nc3o2)cc1	n[10.9 µM]	x	n	x	x	x	x
CN(C)c1ncc2nc(-c3ccc(Cl)cc3)c(=O)n(Cc3cccs3)c2n1	n	n	n[11.4 µM]	u	x	x	x
CCCn1c(=O)c2ccccc2n2c(SCc3cc(=O)n4ccsc4n3)nnc12	n	n	n	n	x	x	x
CO[C@@H]1COC(=O)CC=C[C@@H](C)[C@@H]2C=C[C@@H](O)[C@@H](COC(=O)C/C=C\[C@H]1C)O2	x	n[11.5 µM]	x	x	x	x	x
CC[C@]1(O)C[C@@H]2CN(CCc3c([nH]c4ccccc34)[C@](C(=O)OC)(c3cc4c(cc3OC)N(C)[C@H]3[C@](O)(C(=O)OC)[C@@H](C(=O)OC)[C@@]5(CC)C=CCN6CC[C@@]43[C@@H]65)C2)C1	n	n	n	0.251µM	u	u	n
Cc1cc(Br)cc2c1N(Cc1ccccc1OC(C)C)C(=O)C2=O	n[10.9 µM]	x	u	x	x	x	x
COC(=O)[C@H]1[C@@H]2C[C@H]3c4[nH]c5ccccc5c4CCN3C[C@@H]2CC[C@@H]1O	n	n	u	n	x	x	x
COc1ccccc1S(=O)(=O)Cc1ccc(C(=O)N2CCN(c3ccc(C)cc3)C(C)C2)o1 (stereo not drawn)	n	25µM	u	n	x	x	x
